PubChem BioAssay (NCI)
This is part of a sample that, as a whole, favours compounds with a hit. Of some 83,000 tested, about 20% had one in any assay.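 48-hour exposure, single concentration, 96-well plates; percent growth endpoint where 0 means no net growth. Active: below 10.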 Activity calls are given as the source filed them.

Assays:
Assay in all cases: NCI-60 one-dose screen, 48 h (100 = growth as untreated, 0 = no growth, -100 = all killed)
Details in all cases: 10 µM unless noted
[1] = test system: RPMI-8226 leukemia
[2] = test system: OVCAR-8 ovarian
[3] = test system: OVCAR-5 ovarian
[4] = test system: OVCAR-4 ovarian
[5] = test system: SK-OV-3 ovarian
[6] = test system: IGROV1 ovarian
[7] = test system: OVCAR-3 ovarian
[8] = test system: HS 578T breast
[9] = test system: NCI/ADR-RES ovarian
[10] = test system: T-47D breast
[11] = test system: BT-549 breast
[12] = test system: MDA-MB-435 melanoma
[13] = test system: SW-620 colon
[14] = test system: MCF7 breast
[15] = test system: HCT-116 colon
[16] = test system: HCC-2998 colon
[17] = test system: KM12 colon

Measured: growth

CC(=O)Oc1ccccc1C(=O)Nc1ccc(C(=O)/C=C/c2cccs2)cc1
inactive: [1] 96.2% | [2] 107% | [3] 109% | [4] 104% | [5] 132% | [6] 116% | [7] 122% | [8] 120% | [9] 106% | [10] 100% | [11] 99.2% | [12] 97.8% | [13] 107% | [14] 93% | [15] 108% | [16] 109% | [17] 102%

CCCC(=O)NC(c1ccc2c(c1)OC(F)(F)O2)c1cc(C)c2cccnc2c1O (stereo unspecified)
active: [5] 9.65%
inactive: [1] 29.1% | [2] 14.3% | [3] 42% | [4] 33.7% | [6] 12.7% | [7] 24.8% | [8] 38.5% | [9] 18.8% | [10] 23.9% | [11] 37.9% | [12] 22.9% | [13] 30.3% | [14] 24.1% | [15] 26.2% | [16] 53.3% | [17] 21.4%

Clc1ccc2oc3c(OCCCn4ccnc4)c4ccccc4nc3c2c1
inactive: [1] 67% | [2] 44.3% | [3] 73.5% | [4] 74.5% | [5] 112% | [6] 55% | [7] 101% | [8] 87.8% | [9] 56.4% | [10] 74.6% | [11] 95.7% | [12] 64.6% | [13] 36.1% | [14] 63.2% | [15] 28.9% | [16] 72.1% | [17] 55.8%

CS(=O)(=O)c1ccc(-c2nc3ccccn3c2-c2nc3ccc([N+](=O)[O-])cc3[nH]2)cc1
inactive: [1] 95.1% | [2] 94.5% | [3] 97.8% | [4] 93.2% | [5] 107% | [6] 81% | [7] 110% | [8] 99.7% | [9] 92.2% | [10] 91.2% | [11] 122% | [12] 94.5% | [13] 93.2% | [14] 85.2% | [15] 97% | [16] 105% | [17] 93.8%

c1ccc(CNc2ncnc3ccc(-c4cnc5[nH]ncc5c4)cc23)cc1
active: [6] 9.48%
inactive: [1] 60.8% | [2] 71.2% | [3] 61.8% | [4] 79.4% | [5] 72.1% | [7] 67.1% | [8] 45% | [9] 81.9% | [10] 18.5% | [11] 62.2% | [12] 86.9% | [13] 72.9% | [14] 30.3% | [15] 80.1% | [16] 83.6% | [17] 84.9%

O=C(N/N=C/c1cccs1)c1[nH]c2ccc(Br)cc2c1-c1ccccc1
inactive: [3] 46.1% | [4] 72.2% | [5] 36% | [6] 18% | [7] 21.5% | [8] 27.2% | [9] 17.8% | [10] 68.4% | [13] 22.8% | [16] 24.1%
active: [1] 3.64% | [2] 3.38% | [11] -14.2% | [12] -26.1% | [14] 8.78% | [15] -33.7% | [17] 6.37%

Clc1ccc2c(NCCCN3CCOCC3)c3oc4ccccc4c3nc2c1
inactive: [1] 23.2% | [2] 32.5% | [3] 39.6% | [4] 64.8% | [5] 97.6% | [6] 25.8% | [7] 74.2% | [8] 58.2% | [9] 44.2% | [10] 76.5% | [11] 104% | [12] 36% | [13] 21.8% | [14] 16.6% | [15] 20.1% | [16] 50.4% | [17] 32%

COc1ccc(C(=O)/C=C/c2ccc(Oc3nc(NCCO)nc(N4CCOCC4)n3)c(OC)c2)cc1
active: [1] 9.42% | [13] 0.395%
inactive: [2] 69.6% | [3] 99.9% | [4] 81.8% | [5] 108% | [6] 78.6% | [7] 101% | [8] 78.1% | [9] 82.9% | [10] 94.1% | [11] 90.9% | [12] 44.5% | [14] 12.7% | [15] 10.6% | [16] 99.8% | [17] 28.9%

COc1ccccc1C(=O)CSc1nc(Nc2ccc(S(N)(=O)=O)cc2)c2ccccc2n1
inactive: [1] 90.8% | [2] 90.5% | [3] 90.8% | [4] 86.6% | [5] 121% | [6] 95.5% | [7] 107% | [8] 96.9% | [9] 106% | [10] 89.6% | [11] 111% | [12] 90.4% | [13] 98.1% | [14] 44.6% | [15] 77% | [16] 103% | [17] 78.4%

CC(C)(C)Nc1nc2c(OCCc3ccccc3)cccn2c1-c1ccccc1Cl
inactive: [3] 10.9% | [4] 13.5% | [10] 10.3% | [11] 24% | [13] 11.5%
active: [1] -25.8% | [2] 9.35% | [5] -22.7% | [6] 5.74% | [7] 8.2% | [8] -1.74% | [9] 5.82% | [12] 7.76% | [14] -10.6% | [15] 2.39% | [16] -0.61% | [17] 4.49%

CC(=NNc1ncnc2ccccc12)c1ccc(S(C)(=O)=O)cc1
inactive: [1] 98.6% | [2] 98.2% | [3] 111% | [4] 122% | [5] 102% | [6] 96.5% | [7] 118% | [8] 95.3% | [9] 103% | [10] 103% | [11] 105% | [12] 106% | [13] 104% | [14] 87.5% | [15] 100% | [16] 111% | [17] 102%

COC(=O)C(Cc1ccccc1)NS(=O)(=O)/N=C1\NC(=O)NC1=C(Cl)Cl (stereo unspecified)
active: [1] 4.3% | [17] 9.49%
inactive: [2] 102% | [3] 115% | [4] 112% | [5] 108% | [6] 101% | [7] 110% | [8] 100% | [9] 106% | [10] 68.4% | [11] 95.6% | [12] 105% | [13] 98.9% | [14] 29.1% | [15] 77.3% | [16] 113%

C/C(=N/NC(N)=S)c1ccc(Nc2nc(SCC(C)C)nc(-c3ccc(F)cc3)c2C#N)cc1
inactive: [1] 34.2% | [3] 29.2% | [4] 26.5% | [5] 28.9% | [6] 21.2% | [10] 21.6% | [11] 55.8% | [12] 13.1% | [16] 34.8% | [17] 23.5%
active: [2] -3.63% | [7] -19.5% | [8] 4% | [9] -14.6% | [13] 4.45% | [14] 0.17% | [15] 3.84%

NS(=O)(=O)c1ccc(Nc2nc(Nc3ccccc3)nc(-n3nc(-c4ccccc4)cc3-c3ccccc3)n2)cc1
active: [1] 6.63% | [14] 6.85% | [17] 9.22%
inactive: [2] 40% | [3] 78.1% | [4] 37.9% | [5] 65.8% | [6] 25.6% | [7] 31.5% | [8] 64.6% | [9] 45% | [10] 36.9% | [11] 52.7% | [12] 26.9% | [13] 38.2% | [15] 10.5% | [16] 43.1%

CC(=O)Oc1ccccc1C(=O)Nc1cc(C(C)C)ccc1C
active: [1] 1.78% | [5] 0.738% | [7] 6.75% | [9] 9.16% | [10] 9.13% | [14] 9.56%
inactive: [2] 13.8% | [3] 43.6% | [4] 16.9% | [6] 25.5% | [8] 19.7% | [11] 37.5% | [12] 11.1% | [13] 23.8% | [15] 11.3% | [16] 20.5% | [17] 11.1%

O=C1/C(=C/C2=Cc3ccccc3OC2)SC(=S)N1c1ccc(F)cc1
inactive: [1] 104% | [2] 105% | [3] 100% | [4] 96.1% | [5] 108% | [6] 95.9% | [7] 109% | [8] 99.2% | [9] 108% | [10] 87.7% | [11] 100% | [12] 101% | [13] 107% | [14] 90.6% | [15] 99.1% | [16] 107% | [17] 97.5%

N#Cc1nc(-c2ccccc2)oc1N1CC[C@@H](CO)C1
inactive: [1] 99.5% | [2] 100% | [3] 108% | [4] 101% | [5] 116% | [6] 94.5% | [7] 109% | [8] 111% | [9] 102% | [10] 98.1% | [11] 117% | [12] 99% | [13] 99% | [14] 70.5% | [15] 103% | [16] 110% | [17] 111%

Nc1cc(-c2c[nH]c3ccccc23)nc2cc(-c3c[nH]c4ccccc34)nn12
inactive: [1] 35.9% | [2] 64.3% | [3] 51% | [4] 65.1% | [5] 139% | [6] 57.2% | [7] 92.4% | [8] 81.1% | [9] 59% | [10] 68.7% | [11] 84.4% | [12] 70.9% | [14] 26.7% | [15] 30.7% | [16] 21% | [17] 10.3%
active: [13] -25.1%
